Entries with a potency or affinity are not part of this list. Records with an inconclusive call do not appear. Activity calls are given as the source filed them.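 The calls were made as follows, unless noted: active = fitted half-maximal concentration for viability loss no higher than twice the top valid dose, in every repeat run; inconclusive = repeat runs disagree, flat partial loss, or poor curve fit; inactive = the rest.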
Experiment: cytotoxicity in PAX8-dependent RMG-1 cells, dose response, cell-based, cherry-pick (AID 687029;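 active = signal drop whose fitted half-maximal concentration is at most twice the top valid dose, in every test run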;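 also: cells exposed to compound for 96 hours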)
Conditions: RMG-1 viability, CellTiterGlo ATP luminescence, 96 h; series mostly up to 35 µM

Row | Structure (SMILES) | outcome
1 | O=C(CCS(=O)(=O)c1ccccc1)Nc1nc2ccc(F)cc2s1 | inactive
2 | C[C@@H]1CN([C@@H](C)CO)C(=O)c2cc(NC(=O)CCC(F)(F)F)ccc2O[C@@H](C)CCCCO[C@H]1CN(C)Cc1ccc(C(F)(F)F)cc1 | inactive
3 | C[C@H](CO)N1C[C@H](C)[C@H](CN(C)CC2CCCCC2)OCCCC[C@H](C)Oc2ccc(NC(=O)Nc3ccccc3)cc2C1=O | inactive
4 | O=C(CN1C(=O)c2ccccc2S1(=O)=O)c1ccc(Cl)cc1Cl | inactive
5 | CCN(CC)CCCNc1nc2ccccc2c2[nH]c3ccc(OC)cc3c12 | inactive
6 | CN(C)CCCN(C(=O)CCOc1ccccc1)c1nc2c(F)cccc2s1 | inactive
7 | O=c1ccc2ccccc2c2ccccc12 | inactive
8 | COc1ccc(-c2cc(C(F)(F)F)nc(S(=O)(=O)CCCC(=O)Nc3cc(C)on3)n2)cc1OC | inactive
9 | Cn1c(=O)[nH]c(=O)c2c1nc([N+](=O)[O-])n2Cc1ccccc1 | inactive
10 | COc1ccccc1C#Cc1ccc([C@H]2[C@H](C#N)N(C(=O)C3CCCC3)[C@H]2CO)cc1 | inactive
11 | COc1ccc(S(=O)(=O)Nc2ccc3c(c2)C(=O)N([C@H](C)CO)C[C@H](C)[C@H](CN(C)S(=O)(=O)c2ccc(F)cc2)OCCCC[C@H](C)O3)cc1 | inactive
12 | CC(C)(C)c1nnc(NC(=O)CCS(=O)(=O)c2ccccc2)s1 | inactive
13 | C[C@@H]1CCCCO[C@H](CN(C)C(=O)Cc2ccccc2)[C@@H](C)CN([C@@H](C)CO)C(=O)c2cc(NS(=O)(=O)c3ccc(Cl)cc3)ccc2O1 | inactive
14 | C[C@@H]1CCCCO[C@H](CN(C)Cc2ccc(C(F)(F)F)cc2)[C@@H](C)CN([C@@H](C)CO)C(=O)c2cc(NC(=O)c3ccccc3)ccc2O1 | inactive

Experiment: cytotoxicity in IOSE-T80 ovarian epithelial cells, dose response, selectivity assay for PAX8 inhibitor project, cell-based, cherry-pick (AID 687032);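 also: cells exposed to compound for 96 h before reading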
Conditions: CellTiterGlo ATP luminescence, 96 h; series mostly up to 35 µM

Row | Structure (SMILES) | outcome
15 | C[C@@H]1CCCCO[C@@H](CN(C)Cc2ccc(C(F)(F)F)cc2)[C@H](C)CN([C@@H](C)CO)C(=O)c2cc(NS(=O)(=O)c3ccc(Cl)cc3)ccc2O1 | inactive
16 | COc1ccc2c3c([nH]c2c1)[C@@H](CO)N(C(=O)Nc1cccc(F)c1)CC31CCN(S(=O)(=O)c2cccc(C)c2)CC1 | inactive
17 | Cc1ccc(S(=O)(=O)N(C)C[C@@H]2Oc3ccc(NC(=O)Nc4ccc(C(F)(F)F)cc4)cc3CC(=O)N([C@@H](C)CO)C[C@@H]2C)cc1 | inactive
18 | COc1ccc(C#Cc2ccc([C@H]3[C@@H](CO)N4CCCCN(C(=O)Nc5ccccc5)C[C@H]34)cc2)cc1 | inactive
19 | C[C@H]1CCCCO[C@@H](CN(C)Cc2ccncc2)[C@@H](C)CN([C@@H](C)CO)C(=O)c2cc(NC(=O)Nc3ccc(C(F)(F)F)cc3)ccc2O1 | inactive
20 | C[C@@H]1CN([C@H](C)CO)C(=O)c2cc(NC(=O)Cc3ccccc3)ccc2O[C@@H](C)CCCCO[C@H]1CN(C)Cc1ccc(C(F)(F)F)cc1 | inactive
21 | O=C(C1CCC1)N1CCCCN2[C@H](CO)[C@H](c3ccc(-c4cccc(F)c4)cc3)[C@H]2C1 | inactive
22 | C[C@H]1CCCCO[C@H](CN(C)C(=O)Nc2ccc(C(F)(F)F)cc2)[C@@H](C)CN([C@@H](C)CO)C(=O)c2cc(NS(=O)(=O)c3cccs3)ccc2O1 | inactive
23 | COc1cc(/C=C/C(=O)N2CCC=CC2=O)cc(OC)c1OC | inactive
24 | CCOc1ccc(C2=Nn3c(nnc3-c3ccccc3OC)SC2)cc1 | inactive
25 | C[C@@H]1CN([C@@H](C)CO)C(=O)c2cc(N(C)C)ccc2O[C@@H](C)CCCCO[C@H]1CN(C)S(=O)(=O)c1ccc(F)cc1 | inactive
26 | C[C@H](CO)N1C[C@H](C)[C@@H](CN(C)S(=O)(=O)c2ccc(Cl)cc2)OCCCC[C@H](C)Oc2ccc(NS(=O)(=O)c3ccc(F)cc3)cc2C1=O | inactive
27 | CS(=O)(=O)Nc1ccc2c(c1)[C@@H]1C[C@@H](CC(=O)NCc3ccc(-c4ccccc4)cc3)O[C@@H](CO)[C@@H]1O2 | inactive
28 | COc1ccccc1NC(=O)N1CCCCN2[C@H](C1)[C@@H](c1ccc(-c3cccc(C#N)c3)cc1)[C@@H]2CO | inactive
29 | COc1ccc(NC(=O)Nc2ccc3c(c2)C(=O)N([C@@H](C)CO)C[C@@H](C)[C@@H](CN(C)Cc2ccc(C(F)(F)F)cc2)O3)cc1 | inactive
30 | C=C(C)c1cccc(C(C)(C)NC(=O)N2CCN(c3ccccc3OC)CC2)c1 | inactive
31 | Cc1ccc(S(=O)(=O)Nc2ccc3c(c2)C(=O)N([C@H](C)CO)C[C@H](C)[C@@H](CN(C)S(=O)(=O)c2ccc(F)cc2)OCCCC[C@H](C)O3)cc1 | inactive
32 | COc1cccc(-c2ccc3c(c2)[C@@H]2[C@@H](CCN2S(=O)(=O)c2ccccc2C)[C@H](CO)N3C)c1 | inactive
33 | C[C@H]1CCCCO[C@H](CN(C)Cc2ccc(C(F)(F)F)cc2)[C@@H](C)CN([C@@H](C)CO)C(=O)c2cc(NC(=O)Nc3ccc(F)cc3)ccc2O1 | inactive
34 | C[C@H]1CN([C@@H](C)CO)S(=O)(=O)c2ccc(C#Cc3ccccc3F)cc2O[C@H]1CN(C)C(=O)c1ccc2c(c1)OCO2 | inactive
35 | C[C@@H]1CCCCO[C@@H](CN(C)Cc2ccncc2)[C@H](C)CN([C@@H](C)CO)C(=O)c2cc(NC(=O)Nc3ccc(C(F)(F)F)cc3)ccc2O1 | inactive
36 | C[C@@H]1CCCCO[C@H](CN(C)C(=O)c2ccccc2)[C@H](C)CN([C@@H](C)CO)C(=O)c2cc(NC(=O)Nc3ccc(C(F)(F)F)cc3)ccc2O1 | inactive
37 | C[C@H]1CN([C@@H](C)CO)S(=O)(=O)c2ccc(C#Cc3ccncc3)cc2O[C@@H]1CN(C)C(=O)Nc1ccc2c(c1)OCO2 | inactive
38 | Oc1ccc(C[C@H]2CNC(=S)N2CC2CCCN2C[C@H](Cc2ccc(O)cc2)N2C[C@H](Cc3ccccc3)N(CC3CCCCCC3)C2=S)cc1 (stereo not given in full) | inactive
39 | C[C@@H]1CCCCO[C@H](CN(C)Cc2ccncc2)[C@H](C)CN([C@H](C)CO)C(=O)c2cc(NC(=O)Nc3ccc(C(F)(F)F)cc3)ccc2O1 | inactive
40 | O=S(=O)(c1ccccc1F)N1CC[C@@H]2[C@H](CO)Nc3ccc(C4=CCCCC4)cc3[C@@H]21 | inactive

From PubChem BioAssay
